# Values without a mark were called inactive. Results filed as inconclusive are left out. The source made the active and inactive calls. Unless noted, calls follow the shape of the dose curve; as a rule, active = well fitted curve in the direction sought with a large enough effect; inconclusive = small, poorly fitted or top-dose-only effect, or another doubt; inactive = no such curve, though single readings can be large; an effect the other way counts as inactive or inconclusive.
# How the values were obtained:
# [1] = target: Cytochrome P450 1A2 (Homo sapiens) (UniProt P05177); test: p450-cyp1a2 (AID 410; calls by dose curve)
# In short: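 Read-out is luminescence from luciferin produced by CYP1A2 demethylation of Luciferin-ME (100uM, at Km). Detection reagent stopped the 60 min NADPH-dependent reaction; signals were normalized to 57 uM furafylline.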
# [2] = target: Mitogen-activated protein kinase 10 (Mus musculus) (UniProt Q61831); test: JNK3 AlphaScreen Assay (AID 530; active = well fitted curve in either direction with a large enough effect, not every such curve was filed as active;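 also: kinase came from lysate of stimulated human HepG2 cells; signal reports phosphorylation of biotinylated GST-cJun 1-79 at Ser73 with 10 µM ATP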)
# In short: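 HepG2 lysate (IL-1b/TNFa pre-activated) + biotin-GST-cJun 1-79 + anti-pSer73 cJun; cpd titration, 15 min RT; ATP 10 uM start; Tris pH 7.6, MgCl2, DTT, vanadate; beads in EDTA buffer; AlphaScreen.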
# [3] = target: 3',5'-cyclic-AMP phosphodiesterase 4B (Homo sapiens) (UniProt Q07343); test: qHTS Assay for Inhibitors of PDE-IV (AID 607; active = well fitted activation curve with a large enough effect in the main read-out, with a control signal flat, not every such curve was filed as active)
# In short: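 ACTOne HEK293 cells carry a modified cAMP-gated CNG channel and express endogenous PDE4; plated 1000 cells/well, compounds up to 22.9 uM final. Membrane-potential dye fluorescence (ex 535/em 590) was read; parental cells received 10 uM forskolin + 100 uM RO 20-1724.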
# [4] = target: alpha-glucosidase (Oryza sativa, rice) (UniProt Q653V4); test: Counterscreen for Glucocerebrosidase Inhibitors: qHTS Assay for Rice alpha-Glucosidase at pH 5.0 (AID 997)
# In short: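 Endpoint fluorogenic assay at pH 5.0: compounds (0.7 nM to 77 uM) titrated against 4 nM rice enzyme and 400 uM 4-MU-alpha-glucoside for 20 min at room temperature; NaOH/glycine stop, read ex 365/em 440 nm, Hill-fitted AC50.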
# [5] = S16 Schwann cell PMP22 intronic element beta-lactamase assay (AID 624044; calls by dose curve; also: nearly all actives have a fitted effect of over 15% in size); details: S16 rat Schwann cells, PMP22 element beta-lactamase FRET, 24 h; ratio activity, negative = inhibition: at 38.3 µM (top of the series)
# In short: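 Beta-lactamase reporter under a PMP22 intronic regulatory element in stable S16 rat Schwann cells; 24 h compound exposure. 460 nm blue signal normalized between DMSO (0%) and potassium clavulanate, with 535 nm FRET tracking viability; curves classed by r2 and response.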
# 3D7 = test: qHTS profiling for inhibitors of Plasmodium falciparum proliferation (AID 504749); also: nearly all actives have a fitted effect of over 60% in size; also: potency is read from the fitted curve at half-maximal effect; details: P. falciparum in erythrocytes, SYBR Green DNA, 72 h; series mostly up to 28.7 µM
# In short: (§1)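 SYBR Green fluorescence (ex 485 nm, em 535 nm) reports parasite DNA after 72 h compound exposure of infected red cells at 0.3% parasitemia, 2.5% hematocrit; signal normalized to 0.29 uM artemisinin and vehicle wells.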
# 7G8 = test: as above; details: P. falciparum in erythrocytes, SYBR Green DNA, 72 h; series mostly up to 28.7 µM
# In short: as §1
# AA1029 = test: as above; details: P. falciparum in erythrocytes, SYBR Green DNA, 72 h; series mostly up to 28.7 µM
# In short: as §1
# AS120 = test: as above; details: P. falciparum in erythrocytes, SYBR Green DNA, 72 h; series mostly up to 28.7 µM
# In short: as §1
# ATS189 = test: as above; details: P. falciparum in erythrocytes, SYBR Green DNA, 72 h; series mostly up to 28.7 µM
# In short: as §1
# ATS95 = test: as above; details: P. falciparum in erythrocytes, SYBR Green DNA, 72 h; series mostly up to 28.7 µM
# In short: as §1
# C2A = test: as above; details: P. falciparum in erythrocytes, SYBR Green DNA, 72 h; series mostly up to 28.7 µM
# In short: as §1
# CP185 = test: as above; details: P. falciparum in erythrocytes, SYBR Green DNA, 72 h; series mostly up to 28.7 µM
# In short: as §1
# CP191 = test: as above; details: P. falciparum in erythrocytes, SYBR Green DNA, 72 h; series mostly up to 28.7 µM
# In short: as §1
# CP192 = test: as above; details: P. falciparum in erythrocytes, SYBR Green DNA, 72 h; series mostly up to 28.7 µM
# In short: as §1
# CP194 = test: as above; details: P. falciparum in erythrocytes, SYBR Green DNA, 72 h; series mostly up to 28.7 µM
# In short: as §1
# CP201 = test: as above; details: P. falciparum in erythrocytes, SYBR Green DNA, 72 h; series mostly up to 28.7 µM
# In short: as §1
# CP203 = test: as above; details: P. falciparum in erythrocytes, SYBR Green DNA, 72 h; series mostly up to 28.7 µM
# In short: as §1
# CP211 = test: as above; details: P. falciparum in erythrocytes, SYBR Green DNA, 72 h; series mostly up to 28.7 µM
# In short: as §1
# CP215 = test: as above; details: P. falciparum in erythrocytes, SYBR Green DNA, 72 h; series mostly up to 28.7 µM
# In short: as §1
# CP217 = test: as above; details: P. falciparum in erythrocytes, SYBR Green DNA, 72 h; series mostly up to 28.7 µM
# In short: as §1
# CP237 = test: as above; details: P. falciparum in erythrocytes, SYBR Green DNA, 72 h; series mostly up to 28.7 µM
# In short: as §1
# CP238 = test: as above; details: P. falciparum in erythrocytes, SYBR Green DNA, 72 h; series mostly up to 28.7 µM
# In short: as §1
# CP247 = test: as above; details: P. falciparum in erythrocytes, SYBR Green DNA, 72 h; series mostly up to 28.7 µM
# In short: as §1
# CP250 = test: as above; details: P. falciparum in erythrocytes, SYBR Green DNA, 72 h; series mostly up to 28.7 µM
# In short: as §1
# CP252 = test: as above; details: P. falciparum in erythrocytes, SYBR Green DNA, 72 h; series mostly up to 28.7 µM
# In short: as §1
# CP256 = test: as above; details: P. falciparum in erythrocytes, SYBR Green DNA, 72 h; series mostly up to 28.7 µM
# In short: as §1
# CP260 = test: as above; details: P. falciparum in erythrocytes, SYBR Green DNA, 72 h; series mostly up to 28.7 µM
# In short: as §1
# CP262 = test: as above; details: P. falciparum in erythrocytes, SYBR Green DNA, 72 h; series mostly up to 28.7 µM
# In short: as §1
# Cytochrome P450 1A2 (Homo sapiens), sequence (P05177 whole entry, looked up): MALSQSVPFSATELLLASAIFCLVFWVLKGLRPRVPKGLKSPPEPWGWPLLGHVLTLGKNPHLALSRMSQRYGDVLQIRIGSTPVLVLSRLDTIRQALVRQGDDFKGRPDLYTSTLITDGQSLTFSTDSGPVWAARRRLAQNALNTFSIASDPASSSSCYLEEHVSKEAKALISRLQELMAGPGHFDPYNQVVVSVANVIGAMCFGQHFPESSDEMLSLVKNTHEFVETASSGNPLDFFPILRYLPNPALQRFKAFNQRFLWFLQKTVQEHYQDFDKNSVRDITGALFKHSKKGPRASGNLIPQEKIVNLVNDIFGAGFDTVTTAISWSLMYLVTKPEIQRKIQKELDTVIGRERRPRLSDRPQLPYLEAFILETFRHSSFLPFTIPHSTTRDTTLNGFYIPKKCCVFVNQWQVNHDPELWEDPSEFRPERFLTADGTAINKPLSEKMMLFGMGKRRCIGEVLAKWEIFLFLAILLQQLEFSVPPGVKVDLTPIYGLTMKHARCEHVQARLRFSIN
# 3',5'-cyclic-AMP phosphodiesterase 4B (Homo sapiens), sequence (Q07343 whole entry, looked up): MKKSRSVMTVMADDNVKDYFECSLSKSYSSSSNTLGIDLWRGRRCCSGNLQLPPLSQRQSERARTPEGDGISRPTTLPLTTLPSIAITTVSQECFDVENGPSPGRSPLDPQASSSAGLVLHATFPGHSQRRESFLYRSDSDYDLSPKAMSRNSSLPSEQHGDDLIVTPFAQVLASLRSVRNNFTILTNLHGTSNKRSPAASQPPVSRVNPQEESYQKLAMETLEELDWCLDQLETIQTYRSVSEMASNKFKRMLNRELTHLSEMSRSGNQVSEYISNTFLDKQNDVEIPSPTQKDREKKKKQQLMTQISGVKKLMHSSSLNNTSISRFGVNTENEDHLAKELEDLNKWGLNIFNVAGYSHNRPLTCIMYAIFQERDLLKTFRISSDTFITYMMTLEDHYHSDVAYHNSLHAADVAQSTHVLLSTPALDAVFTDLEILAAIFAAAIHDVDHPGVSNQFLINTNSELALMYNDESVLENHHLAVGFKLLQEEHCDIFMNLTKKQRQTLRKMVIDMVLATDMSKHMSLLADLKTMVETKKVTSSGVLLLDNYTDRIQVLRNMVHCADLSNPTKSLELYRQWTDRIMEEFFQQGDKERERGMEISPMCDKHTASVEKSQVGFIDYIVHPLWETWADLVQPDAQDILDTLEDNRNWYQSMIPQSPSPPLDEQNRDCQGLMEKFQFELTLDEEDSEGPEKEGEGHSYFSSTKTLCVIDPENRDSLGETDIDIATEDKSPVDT
compound,measurement,setting,value
C/C=C\C[C@H](C)[C@H](O)[C@H]1C(=O)N[C@@H](CC)C(=O)N(C)CC(=O)N(C)[C@@H](CC(C)C)C(=O)N[C@@H](C(C)C)C(=O)N(C)[C@@H](CC(C)C)C(=O)N[C@@H](C)C(=O)N[C@@H](C)C(=O)N(C)[C@@H](CC(C)C)C(=O)N(C)[C@@H](CC(C)C)C(=O)N(C)[C@@H](C(C)C)C(=O)N1C,Potency,[1],inactive
same,Potency,[2],inactive
same,Potency,[3],inactive
same,outcome,[4],inactive
same,Potency,[5],inactive
same,Potency,3D7,3.98 µM (active)
same,Potency,7G8,8.91 µM (active)
same,Potency,AA1029,2.82 µM (active)
same,Potency,AS120,3.98 µM (active)
same,Potency,ATS189,inactive
same,Potency,ATS95,3.55 µM (active)
same,Potency,C2A,3.55 µM (active)
same,Potency,CP185,3.55 µM (active)
same,Potency,CP191,3.16 µM (active)
same,Potency,CP192,6.75 µM (active)
same,Potency,CP194,8.49 µM (active)
same,Potency,CP201,6.75 µM (active)
same,Potency,CP203,13.5 µM (active)
same,Potency,CP211,6.75 µM (active)
same,Potency,CP215,7.57 µM (active)
same,Potency,CP217,3.16 µM (active)
same,Potency,CP237,4.47 µM (active)
same,Potency,CP238,3.55 µM (active)
same,Potency,CP247,3.55 µM (active)
same,Potency,CP250,3.55 µM (active)
same,Potency,CP252,3.55 µM (active)
same,Potency,CP256,3.16 µM (active)
same,Potency,CP260,2.82 µM (active)
same,Potency,CP262,3.79 µM (active)

# From PubChem BioAssay (NCATS)
